# Source: PubChem
# NRP1-CendR mod = modulators of CendR peptide binding to human neuropilin-1. O14786. FAM-RPARPAR peptide binding to NRP-1, fluorescence polarization. inhibition, % at 25 µM. hit rate 0.85% among 360,000. AID 602438;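 active means inhibition or corrected inhibition above about 18%, plus a signal ratio from 0.5 to 1.5, limit read from the data, passing the limit was not always enough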
# Myeloid diff MLP = myeloid differentiation induction; ER-HoxA9 myeloid progenitors, lysozyme-GFP differentiation, flow cytometry; calls only at 10 µM; hit rate 1% among 360,000;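 active means normalized GFP-positive differentiation at or above the plate's own cutoff, the solvent-only control mean plus 3 SD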;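 further: cells exposed to compound for four days before flow analysis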
# FAS-TE inh = FAS thioesterase (human) inhibition. P49327. recombinant FAS-TE, OMFH fluorogenic substrate, fluorescence endpoint. inhibition, % at 15 µM. hit rate 0.67% among 360,000. AID 602261;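 active means compounds whose normalised, plate-corrected inhibition of enzyme fluorescence in the single-dose primary screen is 50% or more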
# NadD inh = NadD (S. aureus) enzyme inhibition; purified NadD enzyme, colorimetric absorbance read-out; inhibition, % at 20 µM; hit rate 0.78% among 360,000; AID 602399; in the data active means inhibition above about 26%
# CRFBP-R2 block = antagonists of CRF-binding protein/CRF-R2 receptor complex; AID 588475; hit rate 0.59% among 350,000; HEK293 CRF-R2/CRF-BP, CRF-induced calcium fluorescence; inhibition, % at 11.8 µM;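 active means inhibition of the ligand-induced calcium signal above about 50% at the single tested concentration, limit read from the data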
# Numbers stand for hits; n = inactive; x = no result given; + = active, no number; ! = not active in a repeat. Only some compounds are listed: those with a hit (about 3.6% of all), similar ones and a draw of the others.
SMILES,NRP1-CendR mod,Myeloid diff MLP,FAS-TE inh,NadD inh,CRFBP-R2 block
COc1ccccc1N1CCN(C(=O)/C=C/c2cccs2)CC1,n,n,n,n,79.6
Cc1ccnc(SCc2cn3c(C)cccc3n2)n1,20,n,n,n,n
CCOc1ccccc1C(=O)OCC(=O)NCC1CCCO1 (stereo not drawn),n,n,n,n,108
O=S(=O)(NCc1ccc(F)cc1)c1ccc(-n2cccn2)cc1,21.2,n,n,n,n
N#Cc1ccccc1S(=O)(=O)NC(=O)[C@H]1O[C@@H](n2cnc3c(N)ncnc32)[C@H](O)[C@@H]1O,n,n,n,n,x
COc1ccc(NC(=O)c2ccc(-c3nn(C)c(=O)c4ccccc34)cc2)cc1C(N)=O,n,n,n,n,n
CCCCCCC(C)OC(=O)c1ccccc1C(=O)O (stereo not drawn),n,n,n,n,n
O=C(CCC1CCCC1)c1c(O)c2ccccc2oc1=O,n,n,n,n,65.9
CC[C@]12c3[nH]c4ccc(Cl)cc4c3CCN1C(=O)[C@@H](CC(=O)NCCCn1ccnc1)C[C@@H]2C(=O)N1CCN(C(=O)C2CC2)CC1,n,n,n,n,n
CCc1ccccc1NC(=O)NC1CCCCC1,n,n,n,n,n
COC(=O)C1=C(C(=O)OC)[C@@H]2N(C)c3ccccc3[C@@]23C[C@@H](CO)N(C(=O)NCCBr)C3=N1,n,n,52,n,n
Cn1nnnc1SCC(=O)c1ccco1,19,n,n,n,n
COC(=O)c1ccc(COc2ccc3c(c2)CCC3)o1,n,n,n,n,n
O=C(Nc1ccccc1Cl)c1cccs1,26,n,n,n,n
O=C(N/N=C/C(Br)=C/c1ccccc1)c1cnccn1,n,+,n,n,n
CCCCCCCCCCCC1=C(O)C(=O)C=C(O)C1=O,n,n,62,37,n
CC(C)NC(=O)c1cc(-c2ccc(Br)cc2)on1,n,n,n,n,n
CCOC(=O)c1cc(=O)[nH]c2ccccc12,n,n,n,n,n
CC(=O)N1CCN(S(=O)(=O)c2cccc(C(=O)OCC(=O)NCc3ccccc3Cl)c2)CC1,n,n,n,n,n
Cc1ccccc1OCC(O)CNC1CCC(NCC(O)COc2ccccc2C)CC1 (stereo not drawn),20,x,n,n,n
O=C(NCc1ccc(Cl)cc1)C1CCC(=O)N(C2CC2)C1 (stereo not drawn),20,n,n,n,n
COc1cc(CC(=O)OCC(=O)N2C(C)CCCC2C)cc(OC)c1OC (stereo not drawn),26,n,n,n,n
CCCCNC(=O)CCC(=O)Nc1ccc2nc(N3CCOCC3)cc(C)c2c1,n,n,n,n,n
CCSc1nc(COC(=O)NC)c(COC(=O)NC)n1C,n,+,n,n,n
CCOc1ccccc1N1CCN(C(=O)/C=C/c2cccc([N+](=O)[O-])c2)CC1,n,+,n,n,n
SMILES,NRP1-CendR mod,Myeloid diff MLP,FAS-TE inh,NadD inh,CRFBP-R2 block
O=C(O)CS(=O)(=O)c1ccc(C(F)(F)F)cn1,36,+,n,n,n
Cc1cc(C)nc(-n2nc(C)cc2NC(=O)CN2CCc3ccccc3C2)n1,n,+,n,n,n
COc1ccc(C(=O)/C=C2/C(=O)Nc3ccccc32)cc1,n,n,n,n,n
CC(=O)NCC1COc2ccccc2O1 (stereo not drawn),n,n,n,n,n
COC/C=C/C1=CC2=CC(=O)C(C)(OC(=O)c3cnc4ccccc4n3)C(=O)C2=CN1Cc1ccc(OC)cc1 (stereo not drawn),37.0,n,n,n,n
CSc1ccc(Cn2c(C)c(C(=O)NCc3cccc(Cl)c3)sc2=O)cc1,n,n,n,n,x
Cc1nc2ncnn2c(N2CCN(C(c3ccccc3)c3ccccc3)CC2)c1C,n,n,n,n,n
COc1ccccc1C1CC(c2ccccc2)=NN1S(=O)(=O)c1ccccc1 (stereo not drawn),n,n,n,n,n
N#C/C(=C\c1ccco1)C(=O)Nc1cccc2ncccc12,n,n,n,n,n
O=C(COc1ccc2ccccc2c1)N/N=C/c1ccccn1,37,n,n,n,n
CCc1ccc(OCCOCC(O)CNC2CCCC2)cc1 (stereo not drawn),n,n,n,n,n
Cn1cc(C2=C(c3ccc(Cl)cc3Cl)C(=O)NC2=O)c2ccccc21,n,+,n,n,n
CC(=O)OCCN(C)c1cc(SC(C)C)c2nonc2c1[N+](=O)[O-],n,n,n,n,n
CC1CC2(CCCCC2)Nc2ccc3ccccc3c21 (stereo not drawn),n,+,n,n,n
O=C1OCCC1=CN1CCCCC1,n,n,n,n,n
